A selection: hits, their analogues and other compounds. The true share with any hit is near 17%.
TGFb SMAD3 inh – inhibitors of TGF-b signaling. HepG2 CAGA-GFP TGF-b/SMAD3 reporter, GFP fluorescence, 18 h; TGF-beta stimulated, 500 pg/mL final. Potency, µM (series often up to 46.1 µM), for the others: top-dose activity, negative = inhibition, usual class: inhibitors. 1.2% of 410,000 active; further: on the % scale 0 is the no-effect control and ±100 the full control effect; nearly all actives have a fitted effect of over 65% in size
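Using HEPG2 CAGA-GFP reporter cells at 1000 cells/well, we pinned test compounds, stimulated with recombinant TGF-beta (500 pg/mL final) and measured total well GFP after 18 h.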
HT1080-NT tox – kills 2HG-producing HT-1080-NT fibrosarcoma cells; HT-1080-NT fibrosarcoma viability, CellTiter-Glo ATP luminescence, 48 h; Potency, µM (series often up to 46.1 µM), for inactives: top-dose activity, negative = less viability, most hits filed as cytotoxic; 1.6% of 360,000 active; AID 686970;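 further: NT is the 2HG producing partner of a matched IDH1 knockdown line; 0% = DMSO-treated cells and -100% = media-only wells without cells; nearly all actives have a fitted effect of over 55% in size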
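HT-1080-NT; 750 cells/well; 5% FBS RPMI; 48 h compound, 37 degrees C; CellTiter-Glo luminescence; curve fitting and curve-class assignment.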
HT1080 IDH1KD tx – toxicity to HT-1080 IDH1 knockdown cells (counter line); HT-1080 IDH1 knockdown viability, ATP luminescence, 48 h; Potency, µM (top dose mostly 46.1 µM), for inactives: at the highest dose activity, negative = toxicity, usual class: cytotoxic; 2% of 360,000 active;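 further: 0% = DMSO wells and -100% = cell-free medium wells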
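Knockdown cells (IDH1KD HT-1080) received compounds 2 h after plating at 750 cells/well and were kept 48 h at 37 °C in 5% FBS RPMI. A CellTiter-Glo luminescence read gave % activity for curve fitting.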
TDP1 cell noCPT – qHTS for Inhibitors of human tyrosyl-DNA phosphodiesterase 1 (TDP1): qHTS in cells in absence of CPT | DT40 Tdp1-/- hTDP1 cells, no CPT, ATP luminescence, 48 h | Potency, µM (series often up to 46.2 µM), without a hit: at the highest dose activity change, negative = growth inhibition, hits mostly inhibitors | 15% of 420,000 active | AID 686978, 2013; further: on the % scale 0 is the no-effect control and ±100 the full control effect; nearly all actives have a fitted effect of over 55% in size
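Chicken DT40 Tdp1-/- cells complemented with human TDP1, screened without camptothecin (DMSO vehicle only), 400 cells/well. Compounds pin-transferred, cells incubated at 37 °C for at least 48 hr. Growth read as ATP-dependent luminescence (CellTiter-Glo, 30 min at RT).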
HepG2 viability – HepG2 cytotoxicity, counter-screen for TGF-b inhibitors | 0.76% of 410,000 active | AID 588856 | Potency, µM (titrated, usually from 46.1 µM), inactives show top-dose activity change, negative = cytotoxicity, actives largely listed as cytotoxic | HepG2 CAGA-GFP viability, ATP luminescence, 18 h
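CellTiter-Glo luminescence gave cytotoxicity after 18 hours at 37 degrees C. The cells were HepG2 CAGA-GFP in 1% FBS DMEM, stimulated with 500 pg/mL TGF-beta after compound addition. %Activity was normalised to no-cell wells (complete cell-killing) and DMSO (no toxicity), and curves were fitted and classified.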
TDP1 cell CPT – growth inhibition of DT40 Tdp1-/-;hTDP1 cells with camptothecin (screen for TDP1 inhibitors) | chicken DT40 Tdp1-/-;hTDP1 cells + 20 nM CPT, ATP luminescence, 48 h | 12% of 420,000 active | Potency, µM (top dose mostly 46.2 µM), for inactives: at the highest dose activity change, negative = growth inhibition, most hits filed as inhibitors | AID 686979; further: on the % scale 0 is the no-effect control and ±100 the full control effect; nearly all actives have a fitted effect of over 55% in size
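Chicken DT40 Tdp1-/- cells complemented with human TDP1, 400 cells/well, exposed to compounds plus 20 nM camptothecin for at least 48 h at 37 C; viability read as ATP content by CellTiter-Glo luminescence.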
The depositor's hits bear a star. The call rests on the fitted dose curve; in most records, active means well fitted curve in the direction sought with a large enough effect; inconclusive means small, poorly fitted or top-dose-only effect, or another doubt; inactive means no such curve, though single readings can be large; an effect the other way counts as inactive or inconclusive. Potency means the concentration at half of the fitted maximal effect.

How did COc1cnc(-c2ccccc2)nc1Sc1ccccc1 do in these assays?
TGFb SMAD3 inh: -26%; HT1080-NT tox: -2%; HT1080 IDH1KD tx: -9%; TDP1 cell noCPT: inconclusive; HepG2 viability: -19%; TDP1 cell CPT: 0%

Results for O=C(Nc1ccc(S(=O)(=O)N2C[C@@H]3C[C@@H](C2)c2cccc(=O)n2C3)cc1)c1ccc(F)cc1 ?
TGFb SMAD3 inh: -6%; HT1080-NT tox: 13%; HT1080 IDH1KD tx: 0%; TDP1 cell noCPT: 2%; HepG2 viability: -4%; TDP1 cell CPT: 0%

What do the screens show for `O=C(c1ccco1)N(CCCN1CCOCC1)c1nc(-c2ccc(F)cc2)cs1`?
TGFb SMAD3 inh: inconclusive; HT1080-NT tox: inconclusive; HT1080 IDH1KD tx: inconclusive; TDP1 cell noCPT: 16µM*; HepG2 viability: -49%; TDP1 cell CPT: 23µM*

How did O=C(CN1CCOCC1)Nc1ccc(F)cc1 do in these assays?
TGFb SMAD3 inh: 6%; HT1080-NT tox: 9%; HT1080 IDH1KD tx: -1%; TDP1 cell noCPT: -6%; HepG2 viability: 4%; TDP1 cell CPT: -8%

How did S=C1NCN(Cc2cccnc2)CN1 do in these assays?
TGFb SMAD3 inh: -4%; HT1080-NT tox: -1%; HT1080 IDH1KD tx: 6%; TDP1 cell noCPT: 14%; HepG2 viability: 9%; TDP1 cell CPT: 11%

How did CCc1cccc(C)c1NC(=O)CN1C(=O)c2c(c3ccccc3n2C)C1c1ccc(OC)cc1 (configuration not stated) do in these assays?
TGFb SMAD3 inh: inconclusive; TDP1 cell noCPT: 29µM*; HepG2 viability: -21%; TDP1 cell CPT: inconclusive

What do the screens show for `CSc1nc(N)c2ncn([C@H]3O[C@H](COP(=O)(O)OP(=O)(O)OP(=O)(O)O)[C@@H](O)[C@@H]3O)c2n1`?
TDP1 cell noCPT: inconclusive; TDP1 cell CPT: 0%

Results for CCOC(=O)COc1ccc(C)cc1C(=O)c1ccn2nc(-c3ccc(F)cc3)cc2n1 ?
TGFb SMAD3 inh: -5%; TDP1 cell noCPT: 21µM*; HepG2 viability: 7%; TDP1 cell CPT: 16µM*

Results for CN1CCN(C(=S)C(=O)Nc2ccc(Br)cc2)CC1 ?
TGFb SMAD3 inh: -6%; HT1080-NT tox: 4%; HT1080 IDH1KD tx: 1%; TDP1 cell noCPT: inconclusive; HepG2 viability: 8%; TDP1 cell CPT: 13µM*

What do the screens show for `Cn1ncc(Cl)c1C(=O)NCc1cc(C(C)(C)C)n[nH]1`?
TGFb SMAD3 inh: -33%; HT1080-NT tox: 1%; HT1080 IDH1KD tx: inconclusive; TDP1 cell noCPT: 18µM*; HepG2 viability: -32%; TDP1 cell CPT: inconclusive

How did Cc1ccc(NC(=S)NNC(=O)c2c([N+](=O)[O-])c(C)nn2C)cc1 do in these assays?
TGFb SMAD3 inh: -2%; HT1080-NT tox: 5.6µM*; HT1080 IDH1KD tx: 5µM*; TDP1 cell noCPT: -3%; HepG2 viability: -3%; TDP1 cell CPT: 4%

What do the screens show for `C/C(=N/Nc1ccnc2cc(Cl)ccc12)c1ccc(O)cc1`?
TGFb SMAD3 inh: inconclusive; HT1080-NT tox: -8%; HT1080 IDH1KD tx: -4%; TDP1 cell noCPT: inconclusive; HepG2 viability: -97%; TDP1 cell CPT: inconclusive

How did COc1cc(-c2noc(C)c2C#Cc2ccccn2)cc(OC)c1OC do in these assays?
TGFb SMAD3 inh: inconclusive; HT1080-NT tox: 1.6µM*; HT1080 IDH1KD tx: 2.1µM*; TDP1 cell noCPT: 1µM*; HepG2 viability: 3%; TDP1 cell CPT: 0.65µM*

What do the screens show for `NC(c1csc(Nc2cnccn2)n1)C1CCCCC1` (configuration not stated)?
TGFb SMAD3 inh: 5%; HT1080-NT tox: -1%; HT1080 IDH1KD tx: 10%; TDP1 cell noCPT: -86%; HepG2 viability: -21%; TDP1 cell CPT: 23µM*

What do the screens show for `S=C(N/N=C/c1ccco1)NC1CC2CCC1C2` (configuration not stated)?
TGFb SMAD3 inh: -3%; HT1080-NT tox: 0%; HT1080 IDH1KD tx: 4%; TDP1 cell noCPT: inconclusive; HepG2 viability: 7%; TDP1 cell CPT: inconclusive

What do the screens show for `CCOC(=O)N1CCN(c2nc(-c3cccc(OC)c3)cc(C(F)(F)F)n2)CC1`?
TGFb SMAD3 inh: 10%; HT1080-NT tox: 28%; HT1080 IDH1KD tx: 15%; TDP1 cell noCPT: 21µM*; HepG2 viability: -19%; TDP1 cell CPT: inconclusive

Results for O=c1c2ccccc2sc2nc(CCl)nn12 ?
TGFb SMAD3 inh: inconclusive; HT1080-NT tox: 6.5µM*; HT1080 IDH1KD tx: 4.6µM*; TDP1 cell noCPT: inconclusive; HepG2 viability: -54%; TDP1 cell CPT: inconclusive

What do the screens show for `CCS(=O)(=O)c1cccc(C(=O)Nc2ccc(-c3nc4ccccc4s3)c(O)c2)c1`?
TGFb SMAD3 inh: inconclusive; TDP1 cell noCPT: inconclusive; HepG2 viability: 0%; TDP1 cell CPT: inconclusive

How did CCOc1ccc(Nc2nc(N3CCCC3)nc(N3CCN(c4ccc(OC)cc4)CC3)n2)cc1 do in these assays?
TGFb SMAD3 inh: 0%; HT1080-NT tox: 24%; HT1080 IDH1KD tx: 15%; TDP1 cell noCPT: 16µM*; HepG2 viability: 5%; TDP1 cell CPT: inconclusive

What do the screens show for `CCCC(C(=O)Nc1cc(C)c(Cl)cc1OC)N1Cc2ccccc2C1=O` (configuration not stated)?
TGFb SMAD3 inh: inconclusive; TDP1 cell noCPT: inconclusive; HepG2 viability: -29%; TDP1 cell CPT: inconclusive

How did COC(=O)C1(C(=O)OC)C[C@H](/C=C/c2ccccc2)N(Cc2ccccc2OC)[C@@H]1c1cccs1 do in these assays?
HT1080-NT tox: -14%; HT1080 IDH1KD tx: -9%; TDP1 cell noCPT: 23µM*; TDP1 cell CPT: 26µM*
